# Screening results (PubChem)
# Compounds with a hit are over-represented: about 11% of the library has one in this group of screens.
# G9a inh: qHTS Assay for Inhibitors of Histone Lysine Methyltransferase G9a; Histone-lysine N-methyltransferase EHMT2 (Homo sapiens), Q96KQ7; G9a H3K9 monomethylation, AlphaScreen, 2 h; Potency, µM (highest dose often 102 µM), for inactives: top-dose activity, negative = inhibition, usual class: inhibitors; 350,000 tested, 8.8% active; further: on the % scale 0 is the no-effect control and ±100 the full control effect; nearly all actives have a fitted effect of over 75% in size
# Target sequence (Q96KQ7 913-1193 limits assumed): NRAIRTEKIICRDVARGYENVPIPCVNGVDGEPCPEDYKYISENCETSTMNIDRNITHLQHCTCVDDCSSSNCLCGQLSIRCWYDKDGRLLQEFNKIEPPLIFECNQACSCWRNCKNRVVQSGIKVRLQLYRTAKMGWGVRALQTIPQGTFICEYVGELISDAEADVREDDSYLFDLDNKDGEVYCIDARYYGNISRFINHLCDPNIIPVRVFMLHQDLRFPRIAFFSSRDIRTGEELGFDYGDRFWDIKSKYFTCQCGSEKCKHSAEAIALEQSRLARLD
#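 Step 1: enzyme (final 20 nM) with compound, 15 min RT. Step 2: substrate peptide 500 nM and SAM 20 uM, 2 h RT. Step 3: anti-H3K9me1 antibody and AlphaScreen beads, 10 min, then plate read.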
# JMJD2A Tudor inh: qHTS Assay for Inhibitors of JMJD2A-Tudor Domain; 390,000 tested, 4.4% active; Lysine-specific demethylase 4A (Homo sapiens), O75164; Potency, µM (highest dose often 114 µM), without a hit: top-dose activity change, negative = inhibition, hits mostly inhibitors; AlphaScreen JMJD2A-Tudor / H3K4me3 peptide binding; further: on the % scale 0 is the no-effect control and ±100 the full control effect; nearly all actives have a fitted effect of over 50% in size
# L3MBTL1 inh: qHTS Assay for the Inhibitors of L3MBTL1. Lethal(3)malignant brain tumor-like protein 1 (Homo sapiens), Q9Y468. AlphaScreen L3MBTL1–H3K9me1 peptide binding. Potency, µM (highest dose often 57.1 µM), without a hit: at the top dose activity, negative = inhibition, usual class: inhibitors. 230,000 tested, 0.66% active. AID 485360, 2010; further: on the % scale 0 is the no-effect control and ±100 the full control effect; nearly all actives have a fitted effect of over 60% in size
#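 First, the protein-peptide complex forms for 30 min at room temperature (L3MBTL1 50 nM, biotinylated H3K9me1 peptide 75 nM). Next, compounds are pin-transferred and incubated 30 min. Finally, AlphaScreen beads are added and read after 30 min.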
# HP1b chromo inh: HTS for Inhibitors of HP1-beta Chromodomain Interactions with Methylated Histone Tails; Potency, µM (doses to about 114 µM), for the others: top-dose activity change, negative = inhibition, usual class: inhibitors; Chromobox protein homolog 1 (Homo sapiens), P83916; AlphaScreen HP1-beta / biotin-H3K9me3 peptide binding; 390,000 tested, 0.56% active; AID 540317, 2011; further: nearly all actives have a fitted effect of over 70% in size
# Target sequence (P83916 whole entry, looked up): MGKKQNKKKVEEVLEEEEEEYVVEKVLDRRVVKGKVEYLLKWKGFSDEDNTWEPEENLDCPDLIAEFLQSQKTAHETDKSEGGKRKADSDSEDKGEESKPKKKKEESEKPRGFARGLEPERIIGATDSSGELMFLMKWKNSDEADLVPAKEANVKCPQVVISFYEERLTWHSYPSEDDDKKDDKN
#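 AlphaScreen: HP1-beta (50 nM) preformed 30 min with biotin-H3(1-18)K9me3 peptide (50 nM) in PBS pH 7.4, 0.01% Tween-20. Compound added for 30 min at RT, then streptavidin donor/nickel chelate acceptor beads (10 ug/mL) for 30 min.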
# BAZ2B inh: qHTS Assay for Inhibitors of BAZ2B. Potency, µM (highest dose often 114 µM), for the others: top-dose activity change, negative = inhibition, most hits filed as inhibitors. AID 504333, 2011. 360,000 tested, 4.4% active. AlphaScreen BAZ2B-H3K14Ac peptide displacement. Bromodomain adjacent to zinc finger domain protein 2B (Homo sapiens), Q9UIF8; further: on the % scale 0 is the no-effect control and ±100 the full control effect; nearly all actives have a fitted effect of over 60% in size
#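 BAZ2B (50 nM) with biotin-H3(5-23)K14Ac peptide (50 nM) in PBS pH 7.4, 0.01% Tween-20, preformed 30 min, then compound 30 min at room temperature; top concentration 110uM. AlphaScreen streptavidin donor/nickel chelate acceptor beads (10 ug/mL final), 20 min dark, signal read.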
# * = called active by the depositor; ? = inconclusive; / = no result shown; [ ] = dose if it differs, or a comment. The call rests on the fitted dose curve; in most records, active means well fitted inhibition curve with a large enough effect; inconclusive means small, poorly fitted or top-dose-only effect; inactive means no such curve, though single readings can be large or run the other way. Potency means the concentration at half of the fitted maximal effect.
SMILES,G9a inh,JMJD2A Tudor inh,L3MBTL1 inh,HP1b chromo inh,BAZ2B inh
Cc1oc(C(=O)O)cc1COc1cccc2cccnc12,79µM*,79µM*,28µM*,14%,40µM*
CCOc1ccc(CC(=O)NNC(=S)Nc2ccccc2)cc1Br,25µM*,22%[11.4 µM],/,48%,1%
CC(C)(C)NCC(O)COc1nsnc1N1CCOCC1 (stereo unspecified),48%[12.7 µM],/,/,/,/
c1ccc2c(c1)Nc1cc3ccccc3cc1S2,40µM*,-28%,-14%,2%,-30%
Cc1ccc(S(=O)(=O)NC(C(=O)N2CCOCCOCCOCCOCC2)C(C)C)cc1 (stereo unspecified),?,-9%,/,24%,-21%
COc1ccccc1C(=O)NCC(=O)OCC(=O)c1ccc2c(c1)-c1ccccc1C2,-5%[59 µM],-12%,-4%,16%,-6%
O=[N+]([O-])c1ccc(Sc2nccn2Cc2ccccc2)c([N+](=O)[O-])c1,45µM*,?,-13%,-33%,?
CC1(C)CCCN(C(=O)c2ccc3c(c2NCCO)C(=O)c2ccccc2C3=O)C1,35µM*,40µM*,35µM*,-79%,14µM*
CC(=O)/C=C1/C(=O)Nc2ccccc21,11µM*,-26%,/,16%,1%
O=C(COC(=O)c1ccccn1)Nc1ccccc1OC(F)F,4%,56µM*,/,20%,50µM*
CN1CCN(c2ccc(C(=O)c3ccc(Br)cc3)cc2[N+](=O)[O-])CC1,45µM*,22µM*,-25%,?,40µM*
O=C(CNC(=O)c1ccccc1Cl)N/N=C/c1ccc2c(c1)OCO2,52%,-11%,/,27%,6%
Cc1cc(Cl)ccc1NNC(=O)c1cccs1,/,-8%[57.1 µM],4%,12%,-35%
C/C(=N/Nc1ccnc2cc(Cl)ccc12)c1ccc(N)cc1,1.8µM*,?,-15%,-8%,45µM*
O=[N+]([O-])c1ccc(NC(=S)N2CCN(c3ccccc3)CC2)cc1,?,-25%,-2%,1%,-38%
O=C(NC1CCCCC1)c1c(O)nc2sccn2c1=O,-28%,-16%,4%,-12%,-4%
C=CCn1c(Cc2c[nH]c3ccccc23)n[nH]c1=S,6.3µM*,8.9µM*,-21%,-4%,-7%
CCOC(=O)CNC(=S)n1cnc(N)n1,6%,-8%,2%,25%,79µM*
Cc1c(SCCO)c(=O)[nH]c2cc3c(cc12)OCO3,50µM*,-6%,/,27%,-1%
Cc1cc(C)c2sc(N(CCCN(C)C)C(=O)c3ccc(S(=O)(=O)N4CCCc5ccccc54)cc3)nc2c1,45µM*,40µM*,-17%,-7%,11µM*
COc1cccc(C(O)CC(N)=O)c1 (stereo unspecified),9%[59 µM],-6%,?,25%,4%
COc1ccc(-n2nc(C(=O)O)c3csc(N)c3c2=O)cc1,/,79µM*,/,/,/
COc1ccc(NC(=O)c2ccc(NC(=O)c3nc4nc(C)cc(C)n4n3)cc2)cc1,35µM*,-15%,3%,10%,35%
Cn1c(=O)oc2cc(S(=O)(=O)NCc3ccccn3)ccc21,13µM*,-13%,/,13%,-39%
Cc1ccc(-c2nn(-c3ccc(F)cc3F)c3c2cnc2c(F)cccc23)cc1,13%[59 µM],-16%,/,34%,-14%
CCOC(=O)N1CCc2c(sc3c2c(=O)n(-c2ccc(CC)cc2)c(=O)n3Cc2ccc(F)cc2Cl)C1,6%[59 µM],-3%,/,30%,-2%
Cn1c(=O)c(-c2ccc(Cl)cc2)nc2cnc(Nc3ccccc3)nc21,-2%[0.501 µM],/,/,/,/
O=C(COC(=O)c1cccnc1Cl)c1ccc(F)cc1,5%,1%,5%[11.4 µM],45%,-13%
